Compound activity as filed in PubChem BioAssay.
Mdm2-MdmX inh: inhibitors of human Mdm2-MdmX association, primary screen, cell-based, luminescence, split luciferase, SaOS-2, uHTS | Protein Mdm4 (Homo sapiens) + E3 ubiquitin-protein ligase Mdm2 (Homo sapiens), … | SaOS-2 split-luciferase Mdm2/MdmX complementation | inhibition, % at 8 µM | 330,000 tested, 3% active | AID 485346, 2010;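 active = inhibition of at least 50% at 8 µM in the primary screen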
Target sequence (O15151 whole entry, looked up): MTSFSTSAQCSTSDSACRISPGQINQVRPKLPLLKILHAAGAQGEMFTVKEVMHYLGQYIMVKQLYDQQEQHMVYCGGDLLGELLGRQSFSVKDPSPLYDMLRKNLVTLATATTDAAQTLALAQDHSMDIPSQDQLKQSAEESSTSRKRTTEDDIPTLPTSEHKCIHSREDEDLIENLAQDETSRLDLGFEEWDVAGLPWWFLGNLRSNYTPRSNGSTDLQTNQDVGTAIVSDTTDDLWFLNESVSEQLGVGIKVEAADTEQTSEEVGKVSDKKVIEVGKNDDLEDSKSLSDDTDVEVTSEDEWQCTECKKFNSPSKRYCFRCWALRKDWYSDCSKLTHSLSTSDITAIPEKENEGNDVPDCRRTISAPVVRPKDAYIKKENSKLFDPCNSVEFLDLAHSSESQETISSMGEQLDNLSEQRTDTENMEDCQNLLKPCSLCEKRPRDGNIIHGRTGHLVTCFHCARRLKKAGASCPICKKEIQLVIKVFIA
Target sequence (Q00987 whole entry, looked up): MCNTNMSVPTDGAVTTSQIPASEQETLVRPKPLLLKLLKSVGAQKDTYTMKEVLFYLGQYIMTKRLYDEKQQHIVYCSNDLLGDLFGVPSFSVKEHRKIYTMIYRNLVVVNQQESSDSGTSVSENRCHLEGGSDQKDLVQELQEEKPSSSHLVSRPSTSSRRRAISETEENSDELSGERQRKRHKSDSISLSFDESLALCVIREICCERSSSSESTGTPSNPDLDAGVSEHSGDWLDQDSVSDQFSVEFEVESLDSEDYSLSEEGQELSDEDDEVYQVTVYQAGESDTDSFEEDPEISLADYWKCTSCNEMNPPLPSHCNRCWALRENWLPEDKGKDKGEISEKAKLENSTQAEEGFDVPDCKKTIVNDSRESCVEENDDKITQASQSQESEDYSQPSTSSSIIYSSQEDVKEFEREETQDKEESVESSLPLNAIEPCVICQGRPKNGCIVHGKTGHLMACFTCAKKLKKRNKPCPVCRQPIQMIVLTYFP
CSC inhib: cancer stem cell viability inhibitors, primary screen, luminescence. cancer stem cell-like cells viability. inhibition, % at 7.5 µM. 300,000 tested, 1.1% active. AID 2717, 2010; in the data active = inhibition above about 75%; inconclusive = no clear call, values can overlap the other calls; tested in HMLE shEcad cells
MPTP block: mitochondrial permeability transition pore inhibitors, primary screen, biochemical, isolated mouse mitochondria, absorbance; Ca2+ swelling absorbance, 30 min; inhibition, % at 10 µM; 360,000 tested, 1.4% active;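 active = inhibition of 50% or more, scaled per plate between neutral and stimulator controls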
Calb FLC: C. albicans growth inhibition with fluconazole, primary screen, CaCi-2 strain, Alamar Blue fluorescence. C. albicans CaCi-2 (fluconazole-resistant clinical isolate) + fluconazole, 48 h. growth inhibition, % (test concentration not listed). AID 1979, 2009. 300,000 tested, 0.57% active;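 active = growth inhibition above about 58% in most replicates, limit read from the data, passing the limit was not always enough; inconclusive = exactly half the replicates above a set limit; inactive = most replicates below a set limit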;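 note: all wells also contain fluconazole at 8 µg/ml as a sub-toxic cotreatment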
Beta apoptosis: inhibitors of cytokine-induced beta cell apoptosis, primary screen, luminescence. INS-1E cytokine-induced death, ATP luminescence, 48 h; percent of positive-control rescue, neutral wells zero. protection from apoptosis, % (concentration not given with the values). 300,000 tested, 0.8% active. AID 435005, 2010;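 active = Every replicate reaches about 75%, or at least half do and their mean reaches it too, limit read from the data; inconclusive = At least half of replicates reach the limit but their mean does not; inactive = Under half of replicates reach the limit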;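 note: higher means more ATP so stronger rescue from cytokine killing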
MPTP counter: fluorescence retest of MPTP screen hits in isolated mitochondria, single concentration; membrane potential, Rhodamine 123 fluorescence; inhibition, % at 10 µM; shares compounds with MPTP block; 5,000 tested, 78% active; in the data active = inhibition above about 22%
MPTP swell DR: mitochondrial permeability transition pore inhibitors, dose response, biochemical, absorbance, uHTS hits; shares compounds with MPTP block; isolated mitochondria swelling; IC50, µM; 780 tested, 58% active; AID 651561, 2012; in the data active = IC50 below about 20 µM
MPTP cs DR: fluorescent counter-screen in isolated mitochondria, dose response, counter-screen for MPTP inhibitor project, biochemical, fluorescence, uHTS hits. 780 tested, 49% active. AID 651564, 2012. shares compounds with MPTP block. IC50, µM. isolated mitochondria counterscreen, fluorescence read-out; in the data active = IC50 below about 80 µM
Each line names hits and unclear results; the compound was inactive in the other large screens (follow-up assays come after a bar, where shown). The list is not random: actives were taken first. Their share in the collection is about 4.8%.

COc1cccc(/C=N/NC(=O)N/N=C/c2cccc(OC)c2O)c1O	none
Cc1ccc2nc(N(CCCN(C)C)C(=O)COc3ccc(Cl)cc3)sc2c1	MPTP block 55.7 | MPTP counter inactive | MPTP swell DR 4.23 | MPTP cs DR 77.9
Cn1cc(CNCCN2CCCCC2=O)c(-c2cccc(Cl)c2)n1	none
COCCN1C(=O)COc2ccccc2C1C(=O)NC1CCCC1 (stereo not given)	none (no result: Mdm2-MdmX inh, CSC inhib, Calb FLC, Beta apoptosis)
COc1ccc(NS(=O)(=O)c2ccc3c(c2)OCCO3)cc1OC	MPTP block 85 | MPTP counter 86
CCNC(=O)C1(C)CCCN(C(=O)c2cccc(C)c2C)C1 (stereo not given)	none (no result: Mdm2-MdmX inh, CSC inhib, Calb FLC, Beta apoptosis)
O=C(Nc1cc(S(=O)(=O)Nc2ccccc2Cl)ccc1O)c1cc2c(s1)CCCC2	MPTP block 89.1 | MPTP counter 82.9
CCN(CCO)c1ccc(NC(=S)Nc2cccc(S(=O)(=O)N(C)C)c2)cc1	none
NC(=O)c1csc(CCNC(=O)c2ccccc2)n1	none (no result: Mdm2-MdmX inh, CSC inhib, Calb FLC, Beta apoptosis)
COc1cc(CSc2nnnn2-c2ccc(C)cc2)cc(OC)c1OC	MPTP block 92, Beta apoptosis 102 | MPTP counter 89
CCOc1cccc(CNCCO)c1OCc1ccc(Cl)cc1Cl	MPTP block 94 (no result: CSC inhib) | MPTP counter inactive | MPTP swell DR 4.5 | MPTP cs DR 20
Cc1ccc(S(=O)(=O)NNC(=O)C2CC=CCC2C(=O)O)cc1 (stereo not given)	MPTP block 55.4 | MPTP counter inactive | MPTP swell DR inactive | MPTP cs DR inactive
Cc1ccc(S(=O)(=O)N2CCN(c3ncnc4sccc34)CC2)cc1C	MPTP block 90 (no result: CSC inhib, Calb FLC, Beta apoptosis) | MPTP counter 94
CCNc1ccc(S(=O)(=O)N(C)C)cc1NCC(=O)Nc1ccc(F)c(Cl)c1	MPTP block 58.8 | MPTP counter 70.5
O=C(Nc1cc(S(=O)(=O)N2CCCCC2)ccc1Cl)c1ccccc1NS(=O)(=O)c1ccc(F)cc1	CSC inhib 83, MPTP block 97, Calb FLC inconclusive, Beta apoptosis 130 (no result: Mdm2-MdmX inh) | MPTP counter 60
CC1=NN(C(N)=S)C(=O)C1N=Nc1ccc(Cl)cc1Cl (stereo not given)	MPTP block 55 | MPTP counter 83
Cc1ccc(NC(=O)CSc2ccccc2NC(=O)c2ccccc2)cc1Cl	MPTP block 91.6 | MPTP counter 64.9
CCc1c(C)nc2ccc(Br)cc2c1Cl	MPTP block 97 | MPTP counter 93
Cc1ccc(/C=C2/SC(=S)N(CCC(=O)N3CCOCC3)C2=O)cc1	none
CCCCc1ccc(NC(=S)Nc2ccc(Cl)c(S(=O)(=O)N(C)C)c2)cc1	MPTP block 97 (no result: Mdm2-MdmX inh) | MPTP counter 76
OC[C@@H]1CN(Cc2cccs2)C[C@H](n2cnc3c(N4CCCC4)ncnc32)O1	none (no result: Mdm2-MdmX inh, CSC inhib, Calb FLC, Beta apoptosis)
Cc1ccc(S(=O)OCC(=O)Nc2cc(Cl)ccc2N2CCOCC2)cc1 (stereo not given)	none
O=S(=O)(NCC1CCCO1)c1ccc(-c2ccc(S(=O)(=O)NCC3CCCO3)cc2)cc1 (stereo not given)	MPTP block 86.4, Beta apoptosis 96.3 | MPTP counter 100.7
O=C(CN(C(=O)c1ccccc1Cl)C1CCCCC1)Nc1ccc(Cl)c([N+](=O)[O-])c1	MPTP block 87.9 | MPTP counter 79.7
CC1=NN(c2ccc([N+](=O)[O-])cc2)C(=O)/C1=C\N(C)C	MPTP block 99 | MPTP counter inactive
Cc1cc(C)c(O)c(CN(C)Cc2cc(Cl)cc(Cl)c2O)c1	MPTP block 93.7 (no result: Mdm2-MdmX inh, CSC inhib, Calb FLC, Beta apoptosis) | MPTP counter 86.9
O=C(COc1ccccc1)NC(NC(=S)Nc1ccccc1O)C(Cl)(Cl)Cl (stereo not given)	MPTP block 72.6 | MPTP counter 74.3
CN(CCCNC(=O)c1cc2c(Cl)nc3ccccc3c2s1)Cc1ccccc1	none
COc1ccccc1NS(=O)(=O)c1cc(N=N/C(C(=O)Nc2ccc(Cl)cc2)=C(/C)O)ccc1C	none (no result: Calb FLC)
COc1ccccc1CCNC(=O)c1ccc(NC(=O)CC2SC(N3CCCC3)=NC2=O)cc1 (stereo not given)	none
Cc1ccc2c(c1)S/C(=C\c1cccc[n+]1C)N2CCO	none
Cc1ccccc1-c1nn(-c2ccc(F)cc2F)cc1CNCCCN(C)C	MPTP block 87 | MPTP counter inactive
COc1ccc(-c2noc(N3CCC(C(=O)N(C)c4ccccc4)CC3)n2)cc1	none
CNC(=O)C(C#N)(Cc1cc(C(C)=O)ccc1OC)Cc1cc(C(C)=O)ccc1OC	none
CCOC(=O)c1c(NC(=O)CSc2nc3ccccc3s2)sc(C(C)=O)c1C	MPTP block 86 | MPTP counter 50
CCc1ccc(CN(C)C(=O)c2cc(COc3ccc(-n4cncn4)cc3)on2)cc1	MPTP block 59 | MPTP counter 78
CCOc1ccccc1NC(=O)Nc1ccc(Cl)cc1	MPTP block 90 | MPTP counter 90
c1ccc(CNc2nc(NCc3ccccc3)c3sccc3n2)cc1	MPTP block 91 (no result: Mdm2-MdmX inh, CSC inhib, Calb FLC, Beta apoptosis) | MPTP counter 104
COc1ccc(-c2nc(N3CCN(C)CC3)sc2-c2ccc(OC)cc2)cc1	MPTP block 74 | MPTP counter inactive | MPTP swell DR inactive | MPTP cs DR inactive
Cc1cccc(OCC(=O)Nc2nc3ccc([N+](=O)[O-])cc3s2)c1C	MPTP block 69 | MPTP counter 83
COc1ccc(C(=O)c2c(NC(C)=O)sc3c2CCN(C(=O)OC(C)(C)C)C3)cc1	none
Cc1ncc(C[n+]2csc(CCOC(=O)CC34CC5CC(CC(C5)C3)C4)c2C)c(N)n1	none
Cc1ccc([N+](=O)[O-])cc1-c1ccc(/C=N/NC(=O)c2cc3c(ccc4ccccc43)o2)o1	none
CCOC(=O)c1c(NC(=S)Nc2ccccc2)sc2c1CC(C)(C)SC2	none
CCCCOP(=O)(c1ccc(N(C)C)cc1)C(O)c1ccc(OC)cc1 (stereo not given)	none
CC1=C(C(=O)N2CCCCCC2)CC(CC(=O)NCC2CCCCC2)C(=O)N1Cc1ccc(F)cc1 (stereo not given)	none (no result: Mdm2-MdmX inh, CSC inhib, Calb FLC, Beta apoptosis)
O=C(NCc1ccc2c(c1)OCO2)c1cc(-c2cc(Cl)ccc2O)n[nH]1	MPTP block 64.3 | MPTP counter 61.5
COC(=O)[C@@]12C[C@@H](CC(=O)N3CCCC3)C(=O)N(Cc3cccc4ccccc34)C1=CCC(C)(C)C2	none (no result: Mdm2-MdmX inh, CSC inhib, Calb FLC, Beta apoptosis)
Nc1nc(Cl)nc2ccc(Br)cc12	none
Cc1cc(/C=N/n2cnnc2)c(C)n1-c1ccc(OCc2ccccc2F)cc1	MPTP block 98, Beta apoptosis 122 | MPTP counter 96
CCc1nnc(NC(=O)CC(C)c2ccccc2)s1 (stereo not given)	none
CN1/C(=C\C(=O)Nc2cccc(Cl)c2)C(C)(C)c2ccccc21	MPTP block 104 | MPTP counter 82
COc1ccccc1CNc1nc(NCc2ccccc2F)c2sccc2n1	MPTP block 101 (no result: Mdm2-MdmX inh, CSC inhib, Calb FLC, Beta apoptosis) | MPTP counter 104
Cc1ccc(Nc2n[nH]c(C)c2[N+](=O)[O-])cc1C	none
COc1ccc(-c2cc(=O)oc3cc4occ(C)c4cc23)cc1	none
CC(=O)Nc1cccc(-c2cn3ccccc3n2)c1	none (no result: CSC inhib)
